Bioassay records deposited in PubChem by several laboratories.
Only some compounds are listed: those with a hit (about 2.5% of all), similar ones and a draw of the others.
CFTR F508del cor: CFTR F508del correction in bronchial cells; CFBE cells, YFP halide quenching; stimulated with forskolin plus potentiator P3; % fluorescence drop versus neutral controls; activity (quench increase), % at 7.58 µM; hit rate 0.36% among 350,000;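 active means mean added fluorescence quench of at least 8% versus neutral control, with both replicates also reaching 8%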;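 further: cells transiently co-express mutant CFTR-F508del with the halide-sensitive YFP; corrector assay measuring rescue of mutant channel to the surface after 24 h compound exposure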
PAX8 reporter: lowers PAX8-driven luciferase in RMG-I cells | hit rate 1.2% among 360,000 | inhibition, % at 12.6 µM | RMG-I TPO-luciferase reporter, SteadyGlo, 24 h;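 active means mean replicate inhibition at least 60% with every replicate also reaching 60%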;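 further: luciferase light reporting Pax8 driven TPO promoter activity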
FXN GAA850 act: increases GAA850 frataxin promoter reporter activity. activation, % at 6 µM. HEK293 lucGAA850 FXN promoter luciferase reporter, 24 h; percent of 10 µM SAHA response. hit rate 0.56% among 360,000;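 active means activation above the average of all compounds screened plus 3 SD, cutoff fixed separately per campaign, cut at about 7.5% in these data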
EWS-Fli inh: inhibitors of EWS/Fli oncoprotein transcriptional activity | A673 NR0B1-luciferase reporter, viability-normalised | inhibition, % at 12.6 µM | hit rate 0.67% among 350,000;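 active means mean inhibition of at least 50% after viability correction, with every replicate also passing that limit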;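 further: firefly luciferase signal divided by Alamar Blue viability fluorescence both relative to DMSO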
Env fusion inh: blocks HIV Env-driven cell-cell fusion. AID 651610. inhibition, % at 12.3 µM. HeLa-JRFL Env/CEM21 cell fusion, luciferase. hit rate 1.1% among 360,000;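 active means mean replicate inhibition score of at least 50 and every replicate individually at or above 50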
GAA30 FXN cntr: counter-screen for GAA850 frataxin promoter activators: GAA30 promoter activation; shares compounds with FXN GAA850 act; HEK293 lucGAA30 FXN promoter luciferase, 24 h; DMSO = 0%, 5 µM ipriflavone = 100%; activation, % at 6 µM; hit rate 66% among 1,900; AID 588350;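 active means mean activation above the mean of solvent-only control wells plus 3 SD, cut at about 22% in these data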;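 further: counterscreen of GAA850 promoter hits where activity marks nonselective or luminescence artifacts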
GAA850 confirm: confirmation of GAA850 frataxin (FXN) promoter activators; shares compounds with FXN GAA850 act; HEK293 lucGAA850 FXN promoter luciferase reporter, 24 h; 100% = activation by SAHA; activation, % at 6 µM; hit rate 86% among 1,900; AID 588351;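 active means mean activation above a set limit taken from the primary screen, cut at about 8% in these data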
DNA binding: DNA binding small molecules. shares compounds with EWS-Fli inh. salmon sperm DNA acridine orange fluorescence polarization. AC35, µM (highest dose often 68 µM). hit rate 2% among 640. AID 720586;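 active means fitted curve reaches a 35% signal fall AC35 below twice the sample's top valid tested dose, actives reach about 48 µM in these data; inactive means the rest, including activity in the rising direction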;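 further: lower polarization ratio signals compound binding to DNA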
Numbers stand for hits; 0 = inactive; - = no result shown.

SMILES	CFTR F508del cor	PAX8 reporter	FXN GAA850 act	EWS-Fli inh	Env fusion inh	others
O=[N+]([O-])c1ccc(-[n+]2c(-c3ccccc3)cc(-c3ccccc3)cc2-c2ccccc2)cc1	0	0	0	0	0
O=C(O)[C@H]1[C@H](CO)[C@H]2Cn3c(ccc(-c4ccncc4)c3=O)[C@@H]1N2C(=O)C1CCCC1	0	-	-	0	-
C[C@@H]1CN([C@H](C)CO)C(=O)c2c(c3ccccc3n2C)-c2ccccc2CO[C@@H]1CN(C)C(=O)Oc1ccccc1	0	0	-	0	-
COc1ccc2[nH]c(C)c(CCNCc3cccnc3)c2c1	0	0	0	0	-
N#Cc1cccc(-c2ccc([C@H]3[C@H](CO)N4CCCCN(C(=O)Cc5cccnc5)C[C@@H]34)cc2)c1	0	0	-	0	-
O=C(O)[C@@H]1[C@@H](CO)[C@@H]2Cn3c(ccc(-c4ccncc4)c3=O)[C@H]1N2C(=O)C1CCCC1	0	-	-	0	-
C[C@@H]1O[C@@H](O[C@@H]2C=C3CCC4C(CC[C@]5(C)[C@@H](c6ccc(=O)oc6)CC[C@]45O)[C@@]3(C)CC2)[C@H](O)[C@H](O)[C@H]1O (stereo partly specified)	0	110	0	71	65	DNA binding=0
O=C(Cc1ccccn1)N1CCCCN2[C@H](CO)[C@H](c3ccc(-c4ccccc4F)cc3)[C@@H]2C1	0	0	-	0	-
O=C(O)[C@@H]1[C@@H](CO)[C@@H]2Cn3c(ccc(-c4ccccc4)c3=O)[C@H]1N2CC1CCCCC1	0	0	-	0	-
COc1cc([C@@H]2c3cc4c(cc3[C@@H](OC)[C@H]3COC(=O)[C@H]23)OCO4)cc(OC)c1O	9.3	0	0	62.6	0
COC(=O)[C@@H]1[C@@H](CO)[C@@H]2Cn3c(ccc(-c4ccccc4)c3=O)[C@H]1N2CC1CCCC1	0	-	-	0	-
CC1OC(OC2CC(O)C3(CO)C4C(O)CC5(C)C(C6=CC(=O)OC6)CCC5(O)C4CCC3(O)C2)C(O)C(O)C1O (stereo unspecified)	14.9	-	0	67.7	-	DNA binding=0
CC=Cc1ccc2n(c1=O)C[C@H]1[C@H](CO)[C@@H](C(=O)OC)[C@@H]2N1S(=O)(=O)c1ccccc1C (mixture of isomers)	0	0	-	0	-
OC12ONC(c3ccccn3)C1N1CCC2CC1 (stereo unspecified)	0	0	18.3	0	0	GAA30 FXN cntr=34.3;GAA850 confirm=16.2
COC(=O)[C@H]1[C@H](CO)[C@H]2Cn3c(ccc(-c4ccccc4F)c3=O)[C@@H]1N2CC1CCCC1	-	-	-	66.2	0	DNA binding=0
COC(=O)[C@H]1[C@H](CO)[C@H]2Cn3c(ccc(-c4ccccc4)c3=O)[C@@H]1N2CC1CCOCC1	0	0	-	0	-
O=C1C=CC(=O)C2C1C1(Cl)C(Cl)=C(Cl)C2(Cl)C1(Cl)Cl (stereo unspecified)	0	0	0	0	65.8
CN1C(=O)NC(=O)C2(CCCC2)C1=O	10.3	0	0	0	0
CC1=C(N2CC2)C(=O)C(CO)=C(N2CC2)C1=O	0	117.9	0	0	80.1
COCC(=O)N1[C@@H]2c3ccc(C4=CCCC4)c(=O)n3C[C@H]1[C@H](CO)[C@H]2C(=O)OC	0	0	-	0	-
O=C(Cc1ccccn1)N1CCCCN2[C@H](CO)[C@H](c3ccc(Br)cc3)[C@H]2C1	0	0	-	0	-
O=[N+]([O-])c1ccccc1-c1cc(-c2ccccc2)cc(-c2ccccc2)[n+]1Cc1ccccc1Cl	0	86.1	-	51.5	61.1
C[C@@H]1O[C@@H](O[C@H]2C[C@@H](O)[C@]3(CO)[C@H]4[C@H](O)C[C@]5(C)[C@@H](C6COC(=O)C6)CC[C@]5(O)[C@@H]4CC[C@]3(O)C2)[C@H](O)[C@H](O)[C@H]1O (stereo partly specified)	0	105.1	0	70.3	0	DNA binding=0
COC(=O)C[C@H]1CC[C@@H]2NC[C@@H](O)COC[C@H]2O1	0	0	-	0	0
C/C1=C\[C@@H](C)C/C=C/[C@H]2[C@@H]3O[C@]3(C)[C@@H](C)[C@H]3[C@H](Cc4c[nH]c5ccccc45)NC(=O)[C@]32C(=O)/C=C/C(=O)[C@@H]1O	-	-	8.8	-	-	GAA30 FXN cntr=0;GAA850 confirm=46.0
SMILES	CFTR F508del cor	PAX8 reporter	FXN GAA850 act	EWS-Fli inh	Env fusion inh	others
COC1C(C)OC(OC2CC(C)(O)Cc3cc4c(c(O)c32)C(=O)c2c(O)cc3c(c2C4=O)OC2OC3(C)C(O)C(N(C)C)C2O)C(OC)C1(C)OC (stereo unspecified)	20.4	-	0	55.7	70.7	DNA binding=1.26µM
COc1cc2c(cc1C=O)OCO2	0	0	0	0	0
Nc1cc(Cl)c2nonc2c1[N+](=O)[O-]	-	76.1	43.0	-	0	GAA30 FXN cntr=0;GAA850 confirm=85.9
CCN(C)C(C)Cc1cccc(C(F)(F)F)c1 (stereo unspecified)	0	-	-	0	-
COC(=O)C[C@@H]1CC[C@H]2NC[C@@H](O)COC[C@@H]2O1	0	0	-	0	0
Cc1[nH]c2ccc(OC(F)(F)F)cc2c1CCNCc1ccc(Cl)cc1	0	0	13.2	0	92.6	GAA30 FXN cntr=0;GAA850 confirm=8.9
Cc1ccc(-c2nc3ccc(Cl)cc3n2OC(=O)N(C)C)cc1	-	-	7.7	-	-	GAA30 FXN cntr=109.4;GAA850 confirm=41.3
CN1[C@H](CO)[C@H]2c3ccccc3NC[C@H]21	0	0	-	0	-
COC(COC(N)=O)C1=C(N2CC2)C(=O)C(C)=C(N2CC2)C1=O (stereo unspecified)	0	0	0	0	0
CC(=NNC(=S)N1CC2CCC(CC2)C1)c1nccs1	0	0	12.3	0	0	GAA30 FXN cntr=0;GAA850 confirm=0
COc1cc(C)c(CN2CC=C(c3ccc(F)cc3)CC2)cc1C	0	0	0	0	0
COc1ccc(C(=O)N/N=C/C23CC[C@@H](O)CC2(O)CC[C@@H]2[C@@H]3CCC3(C)C(C4=CC(=O)OC4)CCC23O)cc1 (stereo partly specified)	0	0	0	0	0
CN(C)[C@@H]1C(=O)C(C(N)=O)=C(O)[C@@]2(O)C(=O)C3=C(O)c4c(O)ccc(Cl)c4[C@@](C)(O)[C@H]3C[C@@H]12	0	-	13.2	0	-	GAA30 FXN cntr=40.9;GAA850 confirm=15.3
CCN[C@@H](C)Cc1cccc(C(F)(F)F)c1	0	-	14.0	0	-	GAA30 FXN cntr=0;GAA850 confirm=0
CC(=O)OC1CC(OC2C(O)CC(OC3C(O)CC(OC4CCC5(C)C(CCC6C5CCC5(C)C(C7=CC(=O)OC7)CCC65O)C4)OC3C)OC2C)OC(C)C1OC1OC(CO)C(O)C(O)C1O (stereo unspecified)	0	102	0	53	69	DNA binding=0
COc1ccc(C#Cc2ccc([C@@H]3[C@@H](CO)N4CCCCN(C(=O)Cc5ccncc5)C[C@@H]34)cc2)cc1	0	0	-	-	-
COC(=O)[C@@H]1[C@@H](CO)[C@@H]2Cn3c(ccc(C4=CCCCC4)c3=O)[C@H]1N2C(=O)CC1CC1	0	0	-	0	-
COc1cc2nc(CN3CC=C(c4ccccc4)CC3)[nH]c(=O)c2cc1OC	0	0	22.2	0	0	GAA30 FXN cntr=77.3;GAA850 confirm=61.1
